# PrPC surface inh – inhibitors of human cell surface prion protein PrPC. inhibition, % at 13.8 µM. TR-FRET read-out. P04156. 0.43% of 370,000 active; in the data active = inhibition above about 24%; note: 0% = median of the test wells and 100% = reference compound wells
# PrP UTR inh – inhibition of PrP 5' UTR reporter expression; cell-based PrP 5' UTR mRNA reporter, plate reader; inhibition, % (test concentration not listed); 0.35% of 340,000 active; AID 488862; in the data active = inhibition above about 52%; note: 0 = median of the neutral control wells
# BJeLR viability – BJeLR cell viability loss | BJeLR (HRASV12) viability, CellTiter-Glo ATP luminescence, 48 h | inhibition, % (concentration not given with the values) | 0.17% of 300,000 active; in the data active = inhibition above about 50%; inconclusive = no clear call, values can overlap the other calls
# DUSP3 inh – blocks human VHR1 dual specificity phosphatase; P51452; recombinant VHR phosphatase, pNPP absorbance; inhibition, % at 13.3 µM; 0.52% of 290,000 active; in the data active = inhibition above about 50%
# Target sequence (P51452 whole entry, looked up): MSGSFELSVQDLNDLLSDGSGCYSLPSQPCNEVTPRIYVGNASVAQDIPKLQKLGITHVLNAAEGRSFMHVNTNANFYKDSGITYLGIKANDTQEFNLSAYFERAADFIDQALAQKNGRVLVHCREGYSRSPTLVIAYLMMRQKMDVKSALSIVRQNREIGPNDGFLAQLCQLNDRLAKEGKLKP
# PfHsp40 rescue – restores yeast growth despite PfHsp40 toxicity; S. cerevisiae expressing PfHsp40, growth rescue, ATP luminescence; growth rescue, % at 12.5 µM; 0.68% of 340,000 active; in the data active = growth rescue above about 28%, passing the limit was not always enough; inconclusive = no clear call, values can overlap the other calls;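 note: yeast W303a lacking pdr1 and pdr3 grown in galactose medium; growth measured after three days at 30 °C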
# MazF activator – MazEF (E. coli) toxin RNase activation; FAM/BHQ RNA-DNA oligo cleavage fluorescence, 5 h; P0AE70; 0.32% of 350,000 active; activation, % at 20 µM; in the data active = activation above about 50%
# Target sequence (P0AE70 whole entry, looked up): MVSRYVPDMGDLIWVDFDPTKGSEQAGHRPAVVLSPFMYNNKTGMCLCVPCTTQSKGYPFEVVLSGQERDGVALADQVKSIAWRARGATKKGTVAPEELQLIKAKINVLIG
# PrP 5UTR single – prion 5' UTR mRNA inhibition, cherry-pick retest; 48% of 1,100 active; inhibition, % at 2.5 µM; shares compounds with PrP UTR inh; cell-based prion protein 5' UTR reporter, plate reader; in the data active = inhibition above about 54%; inconclusive = no clear call, values can overlap the other calls
# * marks the source's active call; other numbers are inactive results; u = inconclusive; x = no result shown. An excerpt weighted towards active compounds, which were near 2.1% of everything screened.
SMILES,PrPC surface inh,PrP UTR inh,BJeLR viability,DUSP3 inh,PfHsp40 rescue,MazF activator,PrP 5UTR single
O=C(COC(=O)c1ccc[nH]c1=O)Nc1ccc(N2CCCCC2)cc1,6,62*,x,x,0,6,u
CCOC(=O)c1c(SCCN2CCCC2)n(-c2ccccc2)c(=S)n(-c2ccccc2)c1=O,-10,65*,x,x,1,0,21
CCCCCCCCN1C(=O)[C@H](CC(=O)NCc2ccc(OC)c(OC)c2)C[C@@]2(C(=O)OC)CC(C)(C)CC=C12,11,x,x,x,x,x,x
Cc1ccc(C(=O)O/N=C(\N)c2ccccc2)c(Cl)c1,-10,56*,-6,25,0,-2,55*
Cc1nc2ccccc2c(=O)n1-c1ccc(Cl)cc1[N+](=O)[O-],-22,80*,-3,-3,-3,-1,-10
Cc1ccc(-c2nc(-c3ccccn3)no2)cc1,-7,86*,49,11,-7,3,91*
CC(=O)Nc1cc(C)ns1,0,69*,x,x,-1,-22,u
O=C(O)c1cc(-c2cccs2)nc2ccc(F)cc12,9,-17,-1,7,1,13,x
CN(c1ccc(OCC(=O)Nc2ccc(S(N)(=O)=O)cc2)cc1)S(=O)(=O)c1ccc(F)cc1,1,-24,x,x,0,7,x
CCN(CC)C(=O)C1=C(C)N(CCC2=CCCCC2)C(=O)C(CC(=O)NCc2cccc3ccccc23)C1 (configuration not stated),-1,x,x,x,x,-7,x
Cc1ccc(C(=O)NCCCn2ccnc2)o1,0,73*,10,-17,-2,7,-11
O=C(Cc1ccccc1)NCC(=O)OCC(=O)c1ccc(F)cc1,1,-8,-2,2,-2,-2,x
Cc1ccc(NC(=O)CN(C)C(=O)COc2ncnc3ccc(Br)cc23)cc1,-1,-21,x,x,0,-1,x
CCn1cc(C(=O)Nc2ncccc2O)c(=O)c2cc(F)c(N3CCN(C(=O)c4ccco4)CC3)cc21,3,0,5,18,1,8,x
CCCCOCC(O)CCc1n[nH]c(=S)n1-c1ccccc1 (configuration not stated),0,80*,-4,11,0,0,5
C[C@]12CC[C@H]3[C@@H](CCC4=CC(=O)CC[C@@]43C)[C@@H]1CC[C@@H]2C(=O)CO,4,76*,3,24,-1,5,-16
CCN(CC)C(=O)C1=C(C)N(Cc2ccc(OC)cc2)C(=O)C(CC(=O)NC2CC2)C1 (configuration not stated),10,x,x,x,x,2,x
O=C(CSc1nc(=O)n(CCCN2CCOCC2)c2c1CCCC2)Nc1ccc(Cl)cc1,8,-22,4,x,2,6,x
O=C(NCCCN1CCOCC1)c1cc(-c2ccc(F)cc2)no1,0,-29,9,33,-2,5,x
Cc1ccc(-c2nc(-c3ccccn3)no2)cc1Cl,0,72*,17,25,-2,13,64*
O=C(/C=C/Nc1ccccc1Br)c1ccccn1,-17,89*,25,11,2,-1,83*
CC(=O)C[C@H](O)CC(=O)[C@H]1OC(=O)[C@H](C)CCCCc2ccccc21,-8,66*,x,x,0,0,-7
CC1(Cc2ccc(Cl)c(Cl)c2)C(=O)Nc2ccc(S(=O)(=O)NC3CCCCC3)cc21 (configuration not stated),16,x,x,x,x,x,x
CC(=O)NC(c1ccccc1)c1cc([N+](=O)[O-])c2cccnc2c1O (configuration not stated),-8,-3,12,-9,2,-5,x
Cc1ccc(-n2cccn2)c([C@@H]2C[C@H]3CN(C)C(=O)[C@]34CCCN24)c1,-3,67*,3,108,0,-25,-14
SMILES,PrPC surface inh,PrP UTR inh,BJeLR viability,DUSP3 inh,PfHsp40 rescue,MazF activator,PrP 5UTR single
CC(C)(C)NC(=O)NC(=O)CSc1nnc(-c2ccccc2F)n1N,0,-13,1,18,-2,-1,x
CC(C)N(Cc1ccccc1)C(=S)NCc1ccccc1,-1,-17,1,7,2,5,x
CC1=C(C(=O)N2CCOCC2)CC(CC(=O)NCCN2CCOCC2)C(=O)N1Cc1ccc(F)cc1 (configuration not stated),-4,x,x,x,x,5,x
Cc1cn([C@H]2C[C@H](O)[C@@H](CCC(=O)NCCc3c[nH]c4ccccc34)O2)c(=O)[nH]c1=O,2,59*,x,x,2,16,-54
COc1cc2c(c(OC)c1OC)-c1ccc(O)cc1C(NC(C)=O)CC2 (configuration not stated),1,73*,x,x,-2,-14,87*
CC(OC(=O)c1cc(S(=O)(=O)N(C)C)ccc1N1CCCC1)C(=O)NCc1ccccc1 (configuration not stated),6,-8,5,14,-1,3,x
O=C(NC(=S)NNC(=O)c1ccccc1O)c1ccccc1,0,-20,9,-7,0,-6,x
COc1ccc(Br)cc1C1=CC(=O)C[C@H](c2ccc(F)cc2)C1,-3,x,x,x,x,7,x
CCN(CC)S(=O)(=O)c1ccc(C(=O)O)cc1,-3,80*,6,-19,-3,-3,8
COC(=O)c1[nH]c2c(c1C)C(=O)CC(c1cccc(OC)c1)C2 (configuration not stated),7,74*,43,2,-1,-2,88*
CCOC(=O)NC1CCc2cc(OC)c(OC)c(OC)c2-c2ccc(SC)c(=O)cc21 (configuration not stated),-21,58*,x,x,-2,2,86*
CN(C)c1ccc(/C=C2\SC(=O)N(CCc3nnc(N)s3)C2=O)cc1,-11,56*,1,38,0,-94,76*
Cc1[nH]n(-c2ccccc2)c(=O)c1-c1ccccc1,-2,-17,-1,-19,0,36,x
Nc1ccc2oc(-c3cccc4ccccc34)nc2c1,3,51*,3,12,0,2,65*
COc1ccc(NC(=O)Nc2ccc3c(c2)C(=O)N([C@H](C)CO)C[C@H](C)[C@@H](CN(C)C(=O)Nc2ccc(C(F)(F)F)cc2)O3)cc1,13,-22,x,x,0,-7,x
c1ccc(-c2ccc(-c3nc(-c4ccccn4)no3)cc2)cc1,3,89*,81*,37,-1,-1,91*
CSCC[C@H](CO)NC(=O)[C@H]1O[C@@H](n2cnc3c(N)ncnc32)[C@H](O)[C@@H]1O,6,x,x,x,x,x,x
O=C(CCCc1ccccc1)c1ccc2c(c1)OCCO2,-2,83*,-12,18,1,-6,89*

# Screening data deposited in PubChem BioAssay by several laboratories.
